# Assay outcomes: PubChem BioAssay, National Center for Advancing Translational Sciences (NCATS)
# Most compounds without a hit are left out; they make up all but 7.1% or so of the library.
# p53 reactivator = re-activators of mutant p53; H1299 p53-A138V BP100-luciferase reporter, luminescence, 24 h; Potency, µM (top dose mostly 92.2 µM), inactives show at the highest dose activity change, positive = activation, usual class: activators; 320,000 tested, 0.063% active; note: % of control where 0% means no effect; nearly all actives have a fitted effect of over 45% in size
#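 p53-null H1299 cells stably carrying temperature-sensitive p53-A138V and a BP100-luciferase reporter were pinned with compounds (4-point, 1:5 series) and held 24 hrs at 37 deg C. Luminescence was read 10 min after detection reagent.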
# MCF10A rerep = DNA re-replication induction in MCF 10a cells; MCF 10A DNA re-replication, Hoechst nuclear intensity, 48 h; 350,000 tested, 2.9% active; Potency, µM (titrated, usually from 46.1 µM), inactives show top-dose activity, positive = re-replication, usual class: activators; note: % of control where 0% means no effect; nearly all actives have a fitted effect of over 50% in size
# A-T KAP1 phos = potential ataxia-telangiectasia treatment | 320,000 tested, 0.19% active | F2112 A-T fibroblasts, KAP-1 phosphorylation AlphaLISA; neocarzinostatin DNA damage 30 min before lysis | Potency, µM (series often up to 57.5 µM), inactives show at the top dose activation, most hits filed as activators; note: % of control where 0% means no effect; nearly all actives have a fitted effect of over 45% in size
#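 hTERT-immortalized A-T patient fibroblasts (F2112), 500 cells/well in OPTI-MEM, 1% FBS, got compounds for 60 min, then NCS for 30 min at 37C. Lysates were then assayed for phospho-KAP-1 by AlphaLISA (anti-pKAP1 donor, anti-KAP1 acceptor beads), 6 hr at 25C.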
# ELG1 repair inh = inhibitors of ELG1-dependent DNA repair in HEK293T cells | HEK293T ELG1-luciferase reporter, luminescence, 16 h; DNA damage induced by 5-fluorouridine | Potency, µM (highest dose often 46.1 µM), for inactives: at the top dose activity change, negative = inhibition, actives largely listed as inhibitors | 330,000 tested, 2.3% active; note: % is set by controls: 0 for no effect and ±100 for the full control effect; nearly all actives have a fitted effect of over 55% in size
#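 Quantitative HTS, concentration-response format. 2,000 cells/well co-treated with 5-fluorouridine and compound, 16 hr in 5% CO2 at 37 °C; ONE-Glo luminescence read after 30 min.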
# ELG1 genotox = genotoxicity induction in ELG1-luciferase HEK293T cells; Potency, µM (titrated, usually from 46 µM), inactives show at the highest dose activity change, positive = activation, most hits filed as activators; HEK293T ELG1-luciferase reporter, luminescence, 16 h; AID 504466; 330,000 tested, 1.3% active; note: % of control where 0% means no effect; nearly all actives have a fitted effect of over 60% in size
#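 Quantitative HTS format in 1536-well plates. HEK293T ELG1-luciferase reporter cells receive test compound and are incubated 16 hr at 37 °C, 5% CO2; ONE-Glo added, 30 min room temperature, then luminescence read.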
# SW480 rerep = DNA re-replication induction in SW480 cells; SW480 DNA re-replication, Hoechst DNA content imaging, 48 h; Potency, µM (titrated, usually from 46.1 µM), for the others: at the top dose re-replication activation, hits mostly activators; 340,000 tested, 1.8% active; note: % of control where 0% means no effect; nearly all actives have a fitted effect of over 55% in size
#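 Cells (250 per well) received 23 nL compound or DMSO by pin tool and were kept 48 hr at 37 C, 5% CO2. Nuclei were then stained with Hoechst for 40 min and scanned for DNA content.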
# Active calls of the source: *; ? = inconclusive; / = not tested or not shown; [ ] = another dose, or the depositor's remark. Calls come from the whole dose curve; as a rule, active = well fitted curve in the direction sought with a large enough effect; inconclusive = small, poorly fitted or top-dose-only effect, or another doubt; inactive = no such curve, though single readings can be large; an effect the other way counts as inactive or inconclusive. Potency is the fitted concentration of half-maximal effect.
SMILES,p53 reactivator,MCF10A rerep,A-T KAP1 phos,ELG1 repair inh,ELG1 genotox,SW480 rerep
CC(C)(C)OC(=O)N(Cc1ccccc1)Cc1cccc(OCc2cccc(NC(=O)c3ccccc3)c2)c1,/,0.29µM*,/,/,/,-57%
COc1ccc(O)c(CN2CCN(CCCc3ccccc3)C(CCO)C2)c1 (stereo unspecified),/,0.23µM*,1%,-25%,-5%,-6%
O=C(Nc1ccc(OCC(F)(F)C(F)F)c(C(F)(F)F)c1)c1ccc(Cl)cc1,/,23µM*,/,/,/,?
O=C1Nc2cc(C(=O)NCC3CCCO3)ccc2S/C1=C/c1ccccc1F (stereo unspecified),5%,6%,8%,-1%,5%,-6%
COc1ccc(O)c(/C=N/Nc2nc(C)cc(-c3ccccc3)n2)c1,/,?,/,/,/,-43%
CCOC(=O)c1c(CCl)nc2ccccc2c1-c1ccccc1,4%,?,-36%,-7%,-6%,?
CC(C)(C)OC(=O)N1CCC(c2c(C(=O)NCC3CCN(C4CCCC4)C3)cnn2-c2cccc(Cl)c2)CC1 (stereo unspecified),?,?,-1%,6%,1%,?
Brc1ccc2ncnc(NCc3ccco3)c2c1,18%,?,6%,8.2µM*,-12%,7%
COc1ccc(N2CC(C)Cn3c2nc2c3c(=O)n(Cc3ccc(C)cc3)c(=O)n2C)c(OC)c1 (stereo unspecified),-1%,1%,-5%,?,-6%,-11%
Cn1ccc2cc(-c3ccc4ncnc(NCc5cccs5)c4c3)ccc21,12%,12µM*,-3%,?,0%,?
CC1Sc2ccc(S(=O)(=O)CCC(=O)N3CCN(c4cccc(Cl)c4)CC3)cc2NC1=O (stereo unspecified),-4%,?,-9%,13µM*,-18%,14%
Clc1ccc(SCc2cc(N3CCOCC3)nc(-c3ccccn3)n2)cc1,-5%,?,-3%,?,-10%,8.2µM*
Cc1ccc(/C=N/NC(=O)c2cc(-c3ccc(C)o3)[nH]n2)cc1,4%,4.6µM*,-5%,?,-2%,?
CCc1ccc(CCC(=O)Nc2ncc(Cc3ccccc3Cl)s2)o1,?,1.6µM*,6%,1%,?,4.6µM*
O=C(c1cc([N+](=O)[O-])ccc1Cl)N1CCN(c2ccccn2)CC1,9%,-6%,0%,5%,2%,?
Cc1ccc2c(c1)COc1c3ccc(C(=O)N4CCOCC4)cc3nn1-2,24%,8%,-39%,?,16µM*,4%
COCCNC(=O)/C(C#N)=C/c1c(N2CCN(C)CC2)nc2c(C)cccn2c1=O,-3%,-6%,-20%,-2%,0%,21µM*
O=C(CN1CCc2ccccc2C1)Nc1ccccc1Cl,-35%,8%,40%,4%,?,-1%
Cc1cccc(Cn2c(=O)n(CCCC(=O)NCc3ccco3)c(=O)c3ccccc32)c1,-1%,?,-9%,?,1%,21µM*
CC(/C=N/NC(=O)c1cc(-c2ccc(C)s2)[nH]n1)=C\c1ccccc1,4%,6.5µM*,-1%,?,4%,?
CC(C)C[C@H]1CNC(=S)N1CC1CCN(CC2CCCC2)CC1,/,?,/,/,/,0.026µM*
COc1ccc(/C=C/C(=O)N2CCN(c3ccccc3)CC2)cc1S(=O)(=O)N1CCOCC1,-2%,-6%,16%,?,-11%,-6%
COc1ccc(/C=C/C(=O)O/N=C(\N)c2cccnc2)cc1OC,8%,9%,-23%,?,11%,-18%
Cc1cc2cc3c(C)cc(=O)oc3c(C)c2o1,5%,8%,-2%,?,0%,12%
COC1(OC)C(/C=C/c2ccc(Cl)cc2)C(C#N)(C#N)C1(OC)OC (stereo unspecified),-35%,6.5µM*,-7%,?,-22%,?
SMILES,p53 reactivator,MCF10A rerep,A-T KAP1 phos,ELG1 repair inh,ELG1 genotox,SW480 rerep
COc1ccc(Cl)cc1NC(=O)CN(C)C(=O)c1ccc(-n2nc(C)cc2C)cc1,-7%,6%,2%,?,-5%,-5%
CCOC(=O)C1CCCN(S(=O)(=O)c2cc(OCC(=O)NC3CCCCC3)c(C)cc2Cl)C1 (stereo unspecified),2%,10%,/,21µM*,-8%,2%
Cn1c(C(=O)OC(C(=O)NC2CCCCC2)c2cccnc2)cc2sccc21 (stereo unspecified),-5%,1%,/,?,0%,3%
CN(Cc1ccccc1)S(=O)(=O)c1ccccc1Br,2%,15%,1%[11.5 µM],8%,4%,33%
Cc1ccc(NC(=O)c2ccccn2)c(Br)c1,?,4%,4%,?,4.1µM*,-26%
COc1ccccc1N(CC(=O)NCC1CCCO1)C(=O)CNS(=O)(=O)c1ccc(Cl)cc1 (stereo unspecified),11%,0%,31%,1%,-1%,0.73µM*
CCCCCN(C(=O)CCC(=O)OCC(=O)NCc1cccc(OC)c1)c1c(N)n(CCCC)c(=O)[nH]c1=O,11%,-1%,27%,9%,4%,-1%
CN(C)/C=N/c1ncc(C(=O)c2ccc(Cl)cc2)s1,13%,2%,-8%,?,16µM*,-3%
CCCCn1c(N)c(N(CCC(C)C)C(=O)c2c(C)noc2C)c(=O)[nH]c1=O,9%,0%,-1%,-3%,1%,-3%
CS(=O)(=O)c1nc(S(=O)(=O)c2ccc(Cl)cc2)c(NCCCn2ccnc2)s1,3%,1%,-25%,?,3%,15%
COc1ccc([C@H]2CC(=O)C=C(c3c(C)cc(C)cc3C)C2)cc1,-5%,?,7%,-26%,1%,-6%
NC(=O)c1cc2ccc(O)cc2oc1=NCc1ccccc1,?,?,5%,9.2µM*,-8%,5%
COc1cccc(N2CCN(C3C4CC5CC(C4)CC3C5)CC2)c1 (stereo unspecified),10%,?,/,?,27%,-4%
N#Cc1ccc(C(=O)Nc2cc(C3CC3)nn2-c2ccccc2)cc1,8%,-1%,17%,1%,0%,-7%
